Experimental data published in PubChem BioAssay (NCI).
The panel holds about 79,000 compounds, 15% with a hit somewhere; the sample as a whole holds those more often. Cut-off read from the data, not from the text of the source: active = growth inhibition above about 70%; inactive = the rest.

Key:
[1] = NCI Yeast Anticancer Drug Screen. Data for the rad50 strain (AID 155);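 note: 0% = growth of vehicle-only cultures of the same strain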; settings: S. cerevisiae rad50 strain growth inhibition; at 50.0 µM; stronger effect = higher value
In short: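 Compounds were tested on a yeast strain with an engineered DNA damage repair alteration; the reported value is growth inhibition normalised to vehicle treatment.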

[2] = NCI Yeast Anticancer Drug Screen. Data for the mec2-1 strain (AID 157); settings: S. cerevisiae mec2-1 strain, at 50.0 µM, stronger effect = higher value
In short: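 Test agents were screened against the mec2-1 yeast strain, with defined DNA repair or cell cycle alteration. Growth was scored as inhibition against vehicle-only controls.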

[3] = NCI Yeast Anticancer Drug Screen. Data for the sgs1 mgt1 strain (AID 161);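 note: 0% = growth of cultures given vehicle only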; settings: S. cerevisiae sgs1 mgt1 strain, at 50.0 µM, stronger effect = higher value
In short: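 Inhibition of yeast growth, normalised to vehicle-treated controls, is reported for a strain bearing genetic alterations in DNA damage repair.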

[4] = NCI Yeast Anticancer Drug Screen. Data for the cln2 rad14 strain (AID 165);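 note: 0% = growth equal to vehicle treated cultures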; settings: S. cerevisiae cln2 rad14 strain, at 50.0 µM, stronger effect = higher value
In short: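 Growth of compound-exposed yeast (cln2 rad14 genotype) measured and expressed as inhibition relative to vehicle.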

[5] = NCI Yeast Anticancer Drug Screen. Data for the bub3 strain (AID 167); settings: S. cerevisiae bub3 mutant strain, at 50.0 µM, stronger effect = higher value
In short: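 Growth of a checkpoint-deficient yeast mutant is measured after compound exposure. Values represent inhibition relative to vehicle.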

[6] = NCI Yeast Anticancer Drug Screen. Data for the mlh1 rad18 strain (AID 175); settings: S. cerevisiae mlh1 rad18 strain growth inhibition; at 50.0 µM; stronger effect = higher value
In short: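 In this whole-cell yeast screen, a strain with altered DNA damage repair is challenged with compound, and its growth is measured against matched vehicle-treated controls.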

Measured: growth inhibition

CC(C)=C1CC(=O)NC1=O
inactive: [1] -10.8% | [2] 17.1% | [3] -3.2% | [4] 6.35% | [5] -6.05% | [6] 0.55%

O=C1c2c(c3c4ccccc4[nH]c3c3[nH]c4ccccc4c23)C(=O)N1Cc1ccccc1
inactive: [1] -9.4% | [2] -5.95% | [3] 4.95% | [4] -6.6% | [5] -5.45% | [6] 10.2%

CCOC(=O)C(C(=O)OCC)C(c1ccccc1)c1ccccc1OC (stereo unspecified)
inactive: [1] 6.9% | [2] 12% | [3] 4.15% | [4] 17% | [5] 12.3% | [6] -9.55%

CCOC(=O)C(C)(C)Oc1ccc2c(C)c(-c3ccc(Cl)cc3)c(=O)oc2c1
inactive: [1] -1.7% | [2] -26.4% | [3] -1.25% | [4] -41.2% | [5] -47.6% | [6] -10.9%

Cc1cc2c(cc1Cl)SC(N/N=C(\N)c1ccc(Cl)cc1)=NS2(=O)=O
inactive: [1] -34.2% | [2] -0.8% | [3] -12.3% | [4] -16.2% | [5] -14.4% | [6] -8.1%

C1CSCCSCSCCS1
inactive: [1] 32.1% | [2] 11.8% | [3] 17.8% | [4] 30.7% | [5] 42.4% | [6] 17.8%

Cc1cccc(C2=C/C(=C(\SS/C(C(=O)c3ccc(OCC(=O)O)c(Cl)c3Cl)=C3\C=C(c4cccc(C)c4)SS3)C(=O)c3ccc(OCC(=O)O)c(Cl)c3Cl)SS2)c1
inactive: [1] -6.65% | [2] -22.8% | [3] -0.6% | [4] 1.95% | [5] -5.15% | [6] -10.7%

N=N/C(=C\c1c(O)[nH]c2ccccc12)c1ccccc1
inactive: [1] -7.35% | [2] 13.6% | [3] 34.2% | [4] -35.2% | [5] 57.3% | [6] -8.75%

OCC1SC(O)C(O)C(O)C1O (stereo unspecified)
inactive: [1] 28.2% | [2] -5.55% | [3] 11.8% | [4] 10.7% | [5] 25.1% | [6] 19.6%

CCC(C(=O)O)C(C)(C)C (stereo unspecified)
inactive: [1] 6.8% | [2] 0.55% | [3] 1.8% | [4] -4.9% | [5] -0.3% | [6] 9.3%

CCCCCC(=O)C(C)(c1nc2nnc(NC(=O)Nc3ccc(Cl)cc3)n2[nH]c1=O)c1nc2nnc(NC(=O)Nc3ccc(Cl)cc3)n2[nH]c1=O
inactive: [1] -42.8% | [2] -21.6% | [3] -24.3% | [4] -45% | [5] -38.8% | [6] -32.5%

c1ccc2c(c1)C1C3c4ccccc4C1C1C2C31
inactive: [1] 5.1% | [2] 12.1% | [3] -0.1% | [4] 2.6% | [5] 3.5% | [6] -2.8%

O=C1c2ccccc2Cc2ccc(O)cc21
inactive: [1] 47.1% | [2] 21.3% | [3] 11.1% | [4] 10.3% | [5] 11.8% | [6] 10.8%

CC/C=C\CCOC(=O)C1OC1c1ccccc1 (stereo unspecified)
inactive: [1] 8.15% | [2] 17.3% | [3] -8.75% | [4] 10.9% | [5] 0% | [6] 1.5%

N/C(=N\N=C\c1ccccn1)NO
inactive: [1] 1.05% | [2] -12.6% | [3] -5.35% | [4] -6.95% | [5] -6.15% | [6] 0.7%

CSCCNC(=O)CS(=O)(=O)c1ccc(N)cc1
inactive: [1] -10.3% | [2] -25.9% | [3] -7.65% | [4] -13.2% | [5] -2.35% | [6] -14.9%

COc1ccccc1OCc1nnc(SCC(=O)O)n1-c1ccccc1
inactive: [1] 3.75% | [2] 3.4% | [3] 2.45% | [4] 11.6% | [5] 8.4% | [6] 27.9%

COC(=O)c1ccc(-n2c(C)nc(=O)c(-c3ccccc3)c2C)cc1
inactive: [1] -6.85% | [2] -33.4% | [3] 12.4% | [4] 11.9% | [5] 0.95% | [6] 7.65%

CCN(CC)/N=C\c1c2ccccc2cc2ccccc12
inactive: [1] 19.8% | [2] 11.2% | [3] 7.7% | [4] 9.4% | [5] 13.3% | [6] 60.4%

NC1C([O-])OC(CO)C(O)C1O.O=C1OC(C(O)CO)C([O-])=C1[OH2+].[Cu+2] (stereo unspecified)
inactive: [1] -0.4% | [2] -0.15% | [3] -19.6% | [4] -8.25% | [5] -1.55% | [6] -12.8%

O=C(O)CCc1nc[nH]c1[N+](=O)[O-]
inactive: [1] -33.3% | [2] -10.6% | [3] -7.55% | [4] -44.9% | [5] 11.1% | [6] 8.1%
